Measurements from PubChem BioAssay (NCATS).
Records with an inconclusive call do not appear. Where a call stands in place of a potency, no number is given. The source made the active and inactive calls. Unless noted, the call rests on the fitted dose curve; in most records, active means well fitted curve in the direction sought with a large enough effect; inconclusive means small, poorly fitted or top-dose-only effect, or another doubt; inactive means no such curve, though single readings can be large; an effect the other way counts as inactive or inconclusive.

How the values were obtained:
[1] = target: Catechol O-methyltransferase (Homo sapiens) (UniProt P21964); experiment: Confirmatory Screen for Target Class Profiling of Small Molecule Inhibitors of Methyltransferases (AID 1745852); details: MTase-Glo luminescence, SAH detection, recombinant enzyme; measured here: COMT max response; stronger effect = lower value
Sequence of Catechol O-methyltransferase (Homo sapiens) (P21964 whole entry, looked up): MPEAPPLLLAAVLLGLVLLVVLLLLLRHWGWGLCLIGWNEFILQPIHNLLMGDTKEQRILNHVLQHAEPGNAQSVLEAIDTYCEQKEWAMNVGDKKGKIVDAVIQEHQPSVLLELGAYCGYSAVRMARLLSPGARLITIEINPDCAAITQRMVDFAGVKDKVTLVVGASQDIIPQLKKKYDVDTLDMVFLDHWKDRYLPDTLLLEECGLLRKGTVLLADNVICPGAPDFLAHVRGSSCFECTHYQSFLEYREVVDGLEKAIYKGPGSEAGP

[2] = target: Guanidinoacetate N-methyltransferase (Homo sapiens) (UniProt Q14353); experiment: as above; details: MTase-Glo luminescence, SAH detection, recombinant enzyme; activity change, negative = inhibition: at 85.7 µM (top of the series) unless noted
[3] = target: Nicotinamide N-methyltransferase (Homo sapiens) (UniProt P40261); experiment: as above; details: MTase-Glo luminescence, SAH detection, recombinant enzyme; measured here: NNMT max response; stronger effect = lower value
Sequence of Nicotinamide N-methyltransferase (Homo sapiens) (P40261 whole entry, looked up): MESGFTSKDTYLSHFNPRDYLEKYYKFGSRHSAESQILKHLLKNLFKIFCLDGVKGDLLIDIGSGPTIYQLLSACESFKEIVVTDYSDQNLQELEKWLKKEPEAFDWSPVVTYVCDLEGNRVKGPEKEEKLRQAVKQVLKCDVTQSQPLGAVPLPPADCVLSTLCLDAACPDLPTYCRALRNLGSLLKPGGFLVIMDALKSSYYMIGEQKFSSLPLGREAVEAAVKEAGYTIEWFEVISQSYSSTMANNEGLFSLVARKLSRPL

[4] = target: Phenylethanolamine N-methyltransferase (Homo sapiens) (UniProt P11086); experiment: as above; details: MTase-Glo luminescence, SAH detection, recombinant enzyme; measured here: PNMT max response; stronger effect = lower value
Sequence of Phenylethanolamine N-methyltransferase (Homo sapiens) (P11086 whole entry, looked up): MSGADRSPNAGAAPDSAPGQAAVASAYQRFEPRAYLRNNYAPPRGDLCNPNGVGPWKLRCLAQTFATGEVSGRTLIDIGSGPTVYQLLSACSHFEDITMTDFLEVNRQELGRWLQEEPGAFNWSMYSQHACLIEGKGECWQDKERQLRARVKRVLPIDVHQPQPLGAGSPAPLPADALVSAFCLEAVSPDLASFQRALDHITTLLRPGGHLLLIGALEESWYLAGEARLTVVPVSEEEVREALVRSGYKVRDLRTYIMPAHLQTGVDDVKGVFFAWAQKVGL

[5] = qHTS for differential inhibitors of proliferation of Plasmodium falciparum line 3D7 (AID 1876); further: potency means the concentration at half of the fitted maximal effect; details: P. falciparum 3D7 proliferation inhibition; series mostly up to 28.7 µM
[6] = qHTS for differential inhibitors of proliferation of Plasmodium falciparum line Dd2 (AID 1882); details: Potency: Plasmodium falciparum Dd2 proliferation inhibition; series mostly up to 28.7 µM; further: nearly all actives have a fitted effect of over 65% in size; further: potency means the concentration at half of the fitted maximal effect;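 on activity change, negative = inhibition: compound exposure of 72 h on infected erythrocytes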
Summary of the method: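 SYBR Green I DNA fluorescence read-out, ex 485/em 535 nm. Signals were normalized to 0.29 uM artemisinin and DMSO wells, then corrected using vehicle-only plates flanking each stack. Parasite growth ran 72 h in erythrocytes before lysis.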

[7] = Validation screen for inhibitors of Lassa infection (AID 463096; calls by dose curve; further: potency means the concentration at half of the fitted maximal effect); details: Lassa virus infection, cell-based; series mostly up to 46.1 µM
[8] = target: M-phase phosphoprotein 8 (Homo sapiens) (UniProt Q99549); experiment: qHTS Validation Assay for Inhibitors for MPP8 Chromodomain Interactions with Methylated Histone Tails (AID 488949); details: AlphaScreen MPP8 binding to H3K9me3 peptide; series mostly up to 114 µM;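 further: 50 nM MPP8 with 50 nM peptide preformed then compounds added for 30 min; AlphaScreen signal from MPP8 chromodomain bound to biotinylated H3K9me3 peptide; top concentration of the series differs between compounds; nearly all actives have a fitted effect of over 55% in size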
Sequence of M-phase phosphoprotein 8 (Homo sapiens) (Q99549 whole entry, looked up): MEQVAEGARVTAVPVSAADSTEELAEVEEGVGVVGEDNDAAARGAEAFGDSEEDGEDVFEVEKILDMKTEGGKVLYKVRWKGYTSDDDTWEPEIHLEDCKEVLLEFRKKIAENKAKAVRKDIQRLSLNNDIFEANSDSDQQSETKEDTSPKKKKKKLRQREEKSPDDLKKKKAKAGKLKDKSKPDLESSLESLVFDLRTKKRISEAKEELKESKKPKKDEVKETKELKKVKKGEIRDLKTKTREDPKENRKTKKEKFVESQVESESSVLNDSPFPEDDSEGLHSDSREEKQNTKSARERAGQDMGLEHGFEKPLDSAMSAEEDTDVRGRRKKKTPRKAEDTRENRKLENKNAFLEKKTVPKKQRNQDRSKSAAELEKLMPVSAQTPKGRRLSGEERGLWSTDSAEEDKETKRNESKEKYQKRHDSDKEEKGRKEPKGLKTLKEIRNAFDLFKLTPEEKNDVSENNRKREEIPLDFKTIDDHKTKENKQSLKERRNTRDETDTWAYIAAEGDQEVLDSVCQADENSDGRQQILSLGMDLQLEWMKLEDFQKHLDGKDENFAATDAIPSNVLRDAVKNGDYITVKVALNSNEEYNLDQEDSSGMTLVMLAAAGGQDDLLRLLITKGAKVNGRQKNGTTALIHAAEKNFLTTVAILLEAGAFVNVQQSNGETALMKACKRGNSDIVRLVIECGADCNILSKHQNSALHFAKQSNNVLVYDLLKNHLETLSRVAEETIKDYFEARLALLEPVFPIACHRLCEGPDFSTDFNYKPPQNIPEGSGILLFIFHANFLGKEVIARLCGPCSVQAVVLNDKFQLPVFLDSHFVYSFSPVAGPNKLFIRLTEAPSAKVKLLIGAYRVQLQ
Summary of the method: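 50 nM MPP8 + 50 nM b-H3K9me3 peptide, PBS pH 7.4/0.01% Tween-20, 30 min RT; + cpd 30 min RT; + AlphaScreen donor/Ni-chelate acceptor beads 10 ug/mL final, 30 min dark; luminescence read.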

[9] = target: Peroxisome proliferator-activated receptor delta (Homo sapiens) (UniProt Q03181); experiment: qHTS assay for small molecule agonists of peroxisome proliferator-activated receptor delta signaling (AID 588534; calls by dose curve); details: HEK293T PPARdelta-UAS-bla, beta-lactamase ratio, 18 h; series mostly up to 76.7 µM
Sequence of Peroxisome proliferator-activated receptor delta (Homo sapiens) (Q03181 whole entry, looked up): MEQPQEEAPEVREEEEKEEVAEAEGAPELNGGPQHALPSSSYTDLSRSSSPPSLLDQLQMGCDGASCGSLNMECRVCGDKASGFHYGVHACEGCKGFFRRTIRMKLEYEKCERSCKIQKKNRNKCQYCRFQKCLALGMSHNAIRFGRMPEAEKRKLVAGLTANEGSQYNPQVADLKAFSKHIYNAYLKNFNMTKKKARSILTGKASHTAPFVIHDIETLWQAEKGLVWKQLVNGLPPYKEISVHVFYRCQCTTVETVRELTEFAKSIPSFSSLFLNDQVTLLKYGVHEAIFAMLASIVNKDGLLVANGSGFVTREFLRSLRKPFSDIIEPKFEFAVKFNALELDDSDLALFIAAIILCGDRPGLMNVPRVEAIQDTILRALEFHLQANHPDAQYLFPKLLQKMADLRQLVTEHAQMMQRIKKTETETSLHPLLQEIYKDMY
Summary of the method: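 Reporter cells were plated and held 5 hrs at 37 C before compounds were added. After 18 hrs at 37 C, CCF4 dye was loaded for 2 hrs at RT and fluorescence measured.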

[10] = target: Nuclear receptor subfamily 1 group I member 3 (Homo sapiens) (UniProt Q14994); experiment: Primary qHTS for antagonist of constitutive androstane receptor (CAR) against the NCATS DSHEA and TCM libraries (AID 1794836); details: CAR reporter cell assay, antagonist mode, luciferase; series mostly up to 40 µM; further: potency means the concentration at half of the fitted maximal effect;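 on activity change, negative = inhibition: HepG2 cells stably expressing hCAR with CYP2B6 luciferase reporter stimulated by CITCO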
Sequence of Nuclear receptor subfamily 1 group I member 3 (Homo sapiens) (Q14994 whole entry, looked up): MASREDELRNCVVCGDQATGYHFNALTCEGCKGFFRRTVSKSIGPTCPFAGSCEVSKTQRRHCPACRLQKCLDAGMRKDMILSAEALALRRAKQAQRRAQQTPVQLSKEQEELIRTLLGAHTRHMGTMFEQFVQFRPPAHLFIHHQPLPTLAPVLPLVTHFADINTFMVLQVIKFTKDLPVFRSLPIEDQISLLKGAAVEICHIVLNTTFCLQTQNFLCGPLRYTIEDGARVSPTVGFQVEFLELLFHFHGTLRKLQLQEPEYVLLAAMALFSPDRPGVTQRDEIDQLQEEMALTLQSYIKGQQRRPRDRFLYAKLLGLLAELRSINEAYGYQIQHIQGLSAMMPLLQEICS
Summary of the method: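 HepG2-CYP2B6-hCAR cells, attached 5 h, given compounds plus CITCO agonist […], incubated 24 h at 37 C. Luciferase luminescence read, multiplexed with CellTiter-Fluor viability (Ex/Em 405/540 nm).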

[11] = NCATS anti-infectives library activity on HEK293 viability as a counter-qHTS vs the C. elegans viability qHTS (AID 1745854); details: HEK293 viability counter-screen; series mostly up to 41.8 µM;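 further: HEK293 cells exposed to compounds for 24 hr before the viability read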
Summary of the method: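 Cytotoxicity in human HEK293 cells is measured by ATP-dependent CellTiter-Glo luminescence following a 24 hr incubation with titrated library compounds at 37C. Top final concentration is 41.7 uM.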

[12] = qHTS for differential inhibitors of proliferation of Plasmodium falciparum line W2 (AID 1883); details: Potency: Plasmodium falciparum W2 proliferation inhibition; series mostly up to 28.7 µM;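 further: parasites grown with compound for 72 h before lysis and staining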; further: potency means the concentration at half of the fitted maximal effect
[13] = HepG2 viability counterscreen (readout 2: ATP content) against the NCATS DSHEA and TCM libraries (AID 1794840); details: ATP content luminescence; series mostly up to 27.3 µM
Summary of the method: (§1)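 Same wells read twice: first fluorescence from cleaved GF-AFC substrate (25 uM final, 30 min, 37C) for live-cell protease, then CellTiter-Glo luminescence after 30 min at room temperature for ATP. HepG2 cells were exposed ~24 h to substances.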

[14] = HepG2 viability counterscreen (readout 1: protease activity) against the NCATS DSHEA and TCM libraries (AID 1794841); details: qHTS concentration series; series mostly up to 27.3 µM;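 further: cells exposed to compounds for about 24 h before the protease read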
Summary of the method: as §1

[15] = KB-3-1 P-gp reporter qHTS against the NCATS DSHEA and TCM libraries (AID 1919975); details: KB-3-1 parental cells, CellTiter-Glo luminescence viability, 72 h; series mostly up to 26.1 µM
Summary of the method: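 KB-3-1 parental line, 1536-well qHTS: cells seeded, ~4 h attachment, pintool compound addition, ~72 h at 37C, then CellTiter-Glo, 30 min RT, luminescence. Concentration-response format.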

[16] = KB-8-5-11 P-gp reporter qHTS against the NCATS DSHEA and TCM libraries (AID 1919977); details: KB-8-5-11 cells; series mostly up to 26.1 µM; further: potency means the concentration at half of the fitted maximal effect
Summary of the method: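 KB-8-5-11, 500 cells/well, DMEM/10% FBS without colchicine; 4 h attach; cpd titrations, 72 h, 37C/5% CO2; CellTiter-Glo, 30 min RT, luminescence.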

[17] = qHTS Counterscreen for compound interference against the NCATS DSHEA and TCM libraries (AID 1919978); details: firefly luciferase detection reagent interference, luminescence;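 further: compounds preincubated with 1 µM D-luciferin or buffer before detection reagent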
Summary of the method: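 Compounds, titrated from 19.5 nM to 39.8 uM final, were pinned onto 1 uM D-luciferin or plain 100 mM potassium phosphate. After 15 min at room temperature, luciferin detection reagent was added for 30 min before the luminescence read.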

[18] = Dual reporter qHTS for agonist of Pregnane X Receptor (hPXR) against the NCATS DSHEA and TCM libraries: Fluorescence readout (AID 1920058); details: PXR dual reporter cells; series mostly up to 40 µM
Summary of the method: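 Measures viability of the PXR reporter HepG2 line by protease-substrate fluorescence (405/540 nm), taken 1 h after CellTiter-Fluor addition. Substances are tested as concentration series over a ~24 h exposure, with rifampicin as agonist control.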

[19] = target: Nuclear receptor subfamily 1 group I member 2 (Homo sapiens) (UniProt O75469); experiment: Dual reporter qHTS for antagonist of Pregnane X Receptor (hPXR) against the NCATS DSHEA and TCM libraries: Luminescence Readout (AID 1920060); details: hPXR dual reporter cells, luciferase luminescence, antagonist mode; series mostly up to 40 µM;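 further: HepG2 cells carrying hPXR luciferase reporter stimulated with rifampicin at 2 µM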
Sequence of Nuclear receptor subfamily 1 group I member 2 (Homo sapiens) (O75469 whole entry, looked up): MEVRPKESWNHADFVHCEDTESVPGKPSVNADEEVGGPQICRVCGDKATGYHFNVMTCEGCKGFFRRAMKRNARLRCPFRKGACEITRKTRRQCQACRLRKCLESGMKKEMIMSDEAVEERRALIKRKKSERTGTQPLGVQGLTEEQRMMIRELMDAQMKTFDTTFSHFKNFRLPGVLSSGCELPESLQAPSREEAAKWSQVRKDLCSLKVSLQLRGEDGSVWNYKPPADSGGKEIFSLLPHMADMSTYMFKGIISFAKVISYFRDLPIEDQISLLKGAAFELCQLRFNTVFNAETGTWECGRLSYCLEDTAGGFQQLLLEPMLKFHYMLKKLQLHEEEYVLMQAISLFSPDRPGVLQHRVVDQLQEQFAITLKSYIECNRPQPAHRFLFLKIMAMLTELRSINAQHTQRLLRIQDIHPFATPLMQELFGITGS
Summary of the method: (§2)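 Antagonist mode: rifampicin 2 uM final co-added with compounds to hPXR-LucHepG2 cells for 24 h at 37C. Viability by CellTiter-Fluor, Ex/Em 405/540 nm, 1 h; reporter by ONE-Glo luminescence.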

[20] = Dual reporter qHTS for antagonist of Pregnane X Receptor (hPXR) against the NCATS DSHEA and TCM libraries: Fluorescence Readout (AID 1920061); details: PXR dual reporter cells, antagonist mode; series mostly up to 40 µM
Summary of the method: as §2

CNC1CCc2ccccc21 (stereo not given)
activity [1]: -8.85%
activity change, negative = inhibition [2]: 9.32% [at 114 µM]
activity [3]: -95.4%
activity [4]: -50.7%

O=C(O)C1C2CCC(O2)C1C(=O)O (stereo not given)
Potency [5]: inactive
Potency [6]: inactive
Potency [7]: inactive
Potency [8]: inactive
outcome [9]: inactive

COc1ccc(-c2coc3cc(O[C@@H]4O[C@H](CO)[C@@H](O)[C@H](O)[C@H]4O)ccc3c2=O)cc1
Potency [10]: inactive

C[C@@H](COc1ccc(Oc2ccccc2)cc1)Oc1ccccn1
Potency [11]: inactive

COc1ccc(-c2cc([C@H]3CN4CC[C@H]3C[C@@H]4CN)nc(C)n2)cc1OC
activity [1]: 2.55%
activity change, negative = inhibition [2]: 1.77%
activity [3]: -94.2%
activity [4]: 2.63%

CN(C)C/C=C/C(=O)Nc1cccc(C(OCCN2CCCCC2)c2cc3nccc(C(=O)O)c3s2)c1 (stereo not given)
Potency [11]: inactive

C[C@@H]1O[C@@H](O[C@H]2C[C@@H](O)[C@]3(CO)[C@H]4[C@H](O)C[C@]5(C)[C@@H]([C@@H]6COC(=O)C6)CC[C@]5(O)[C@@H]4CC[C@]3(O)C2)[C@H](O)[C@H](O)[C@H]1O
Potency [5]: inactive
Potency [6]: inactive
Potency [12]: inactive
Potency [7]: 1580 nM (active)
Potency [8]: inactive

COC1=CC(=O)O[C@@H](/C=C/c2ccc3c(c2)OCO3)C1
outcome [9]: inactive
outcome [13]: inactive
outcome [14]: inactive
outcome [15]: inactive
Potency [16]: inactive
max response [17]: 0.0511% (inactive)
outcome [18]: inactive
outcome [19]: inactive
outcome [20]: inactive

CN1C[C@H](C(=O)N[C@]2(C)O[C@@]3(O)C4CCCN4C(=O)[C@H](Cc4ccccc4)N3C2=O)C[C@@H]2c3cccc4[nH]cc(c34)C[C@H]21 (stereo not given in full)
Potency [5]: 2000 nM (active)
Potency [6]: 2510 nM (active)
Potency [12]: 1410 nM (active)
Potency [7]: inactive

CC[C@@H]1CN2CC[C@]3(C(=O)Nc4ccccc43)[C@@H]2C[C@@H]1/C(=C\OC)C(=O)OC
Potency [10]: 3980 nM (active)
outcome [13]: inactive
outcome [14]: inactive
outcome [15]: inactive
Potency [16]: inactive
max response [17]: -3.13% (inactive)
outcome [18]: inactive
outcome [19]: inactive
outcome [20]: inactive

CCCCCCCCCCCCCCCCCCCC(=O)O
Potency [10]: inactive
outcome [13]: inactive
outcome [14]: inactive
outcome [15]: inactive
Potency [16]: inactive
max response [17]: 0.104% (inactive)
outcome [18]: inactive
outcome [19]: inactive
outcome [20]: inactive

CC(C)(O)[C@@H]1CC[C@](C)([C@H]2[C@@H](O)C[C@@]3(C)[C@@H]4C[C@H](O)[C@H]5C(C)(C)[C@@H](O[C@@H]6OC[C@@H](O)[C@H](O)[C@H]6O[C@@H]6O[C@H](CO)[C@@H](O)[C@H](O)[C@H]6O)CC[C@@]56C[C@@]46CC[C@]23C)O1
Potency [10]: inactive
Potency [16]: inactive

COC1=CC(=O)OC(CCc2ccccc2)C1 (stereo not given)
Potency [10]: inactive
outcome [13]: inactive
outcome [14]: inactive
outcome [15]: inactive
Potency [16]: inactive
max response [17]: 2.83% (inactive)
outcome [18]: inactive
outcome [19]: inactive
outcome [20]: inactive

CCCCCCCCC[C@@H](O)CC(=O)CCc1ccc(O)c(OC)c1
Potency [10]: inactive
Potency [16]: inactive

C=C1CC/C=C(/C)CC[C@@H]2[C@@H]1CC2(C)C
Potency [10]: inactive
Potency [16]: inactive

C=C[C@H]1CN2CCc3c([nH]c4ccccc34)[C@H]2C[C@@H]1/C(=C\OC)C(=O)OC
Potency [10]: inactive
outcome [13]: inactive
outcome [14]: inactive
Potency [16]: 22400 nM (active)
max response [17]: -1.5% (inactive)
outcome [18]: inactive
outcome [19]: inactive
outcome [20]: inactive
